Screening results: PubChem BioAssay, several laboratories
CYP2C19 inh: blockers of cytochrome P450 2C19 activity – biochemical, luminescence, ADME assay, primary screen. P33261. CYP2C19 Supersomes, luciferin-H EGE luminescence, 30 min. inhibition, % at 5 µM. 21% of 96,000 active. AID 778, 2007;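 active means CYP2C19 inhibition above a set limit at 5 µM in the primary screen, cut at about 50% in these data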
Target sequence (P33261 whole entry, looked up): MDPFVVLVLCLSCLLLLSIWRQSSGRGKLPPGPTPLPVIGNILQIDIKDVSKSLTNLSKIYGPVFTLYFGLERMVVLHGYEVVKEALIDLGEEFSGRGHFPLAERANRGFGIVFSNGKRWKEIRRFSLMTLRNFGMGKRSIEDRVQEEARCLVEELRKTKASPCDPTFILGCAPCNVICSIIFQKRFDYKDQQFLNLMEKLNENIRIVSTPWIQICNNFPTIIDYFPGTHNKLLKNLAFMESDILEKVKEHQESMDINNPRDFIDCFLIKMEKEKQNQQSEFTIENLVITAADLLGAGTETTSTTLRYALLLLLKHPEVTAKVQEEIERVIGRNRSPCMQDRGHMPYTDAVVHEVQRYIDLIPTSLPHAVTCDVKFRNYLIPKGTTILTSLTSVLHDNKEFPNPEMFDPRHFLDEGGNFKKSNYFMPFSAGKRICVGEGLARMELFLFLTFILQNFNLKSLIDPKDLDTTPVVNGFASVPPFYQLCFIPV
PostGolgi ctrl: growth inhibition of yeast control strain, primary screen, counter-screen for post-Golgi transport modulator project; 5% of 98,000 active; efflux-deficient yeast background strain, growth absorbance A615, 16 h; inhibition, % at 10 µM
CYP2C9 activ: human CYP2C9 activators, primary screen, biochemical, luminescence; recombinant CYP2C9, luciferin-H conversion; active compounds read high; factor 1 = untreated enzyme, 0 = blocked; activation factor at 5 µM; 1.4% of 96,000 active;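 active means activation factor of 2 or more for CYP2C9 at a 5 µM dose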
CYP2C19 activ: human CYP2C19 activators, primary screen, biochemical, luminescence | 96,000 tested, under 10 active | recombinant CYP2C19, luciferin-H EGE luminescence; active compounds read high; 0 = fully inhibited enzyme, 1 = untreated enzyme | activation factor at 5 µM | Cytochrome P450 2C19 (Homo sapiens), P33261;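 active means activation factor of at least 2 at 5 µM in the primary screen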
CYP2C9 inhib: blockers of cytochrome P450 2C9 activity – biochemical, luminescence, ADME assay, primary screen. P11712. CYP2C9 Supersomes, luciferin-H conversion. inhibition, % at 5 µM. 20% of 96,000 active. AID 777, 2007;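 active means blocking of liver enzyme CYP2C9 beyond about 50% at 5 µM, limit read from the data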
PostGolgi yeast: phenotypic screen on post-Golgi transport, primary screen. inhibition, % at 10 µM. 0.9% of 98,000 active. AID 739, 2007. post-Golgi transport phenotypic cell assay;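 further: yeast cells grown in 1536-well plates; yeast grown about 18 h at 30C before absorbance read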
Each line names hits and unclear results; the compound was inactive in the other large screens. Rows were chosen to be rich in hits. Some 32% of all compounds tested hit in one or more screens of this group. Unless noted, no stated cut-off is given here; in the data, active means inhibition above about 30%; inactive means the rest.

Cc1[nH]nc2c1/C(=N/O)CC(c1ccccc1)C2 (stereo unspecified)	CYP2C19 inh 74
Cc1noc(C)c1COc1ccc(C(=O)OCC(=O)Nc2ccc3ccccc3c2)cc1	CYP2C19 inh 65, CYP2C9 inhib 88
CCOc1ccc(CCNC(=O)C2CCC(=O)N2CCc2ccccc2)cc1OCC (stereo unspecified)	CYP2C9 inhib 68
CCn1c(SCC(=O)N2CCCC2)nc2ccccc2c1=O	none
COc1cccc(C(=O)Nc2ccc(NC(=O)C3CC3)cn2)c1	none
CCN(CC)c1ccc(C2C(C(=O)OCCOC(C)C)=C(C)NC3=C2C(=O)CCC3)cc1 (stereo unspecified)	none
CCCCC1(C)NC(=O)N(CC(=O)Nc2ccc(S(=O)(=O)N3CCOCC3)cc2)C1=O (stereo unspecified)	none
O=C(CN1CCCCCC1)Nc1ccccc1F	CYP2C19 inh 63
Cc1ccc(O)c(C(=O)CC(=O)c2cccc(F)c2)c1	PostGolgi ctrl 34
COc1cc(C2C(C(C)=O)=C(C)Nc3ncnn32)ccc1O (stereo unspecified)	none
Cn1c(-c2ccccc2)cc2c3no[n+]([O-])c3ccc21	CYP2C19 inh 80, PostGolgi ctrl 94, PostGolgi yeast 74
CCOc1ccc(C(=O)NCC(=O)OCC(=O)Nc2ccccc2OCC)cc1	none
Cc1ccc(-c2noc(-c3cccs3)n2)cc1	none
CSc1nc(N(C)NC(=O)c2ccccc2)c2ccccc2n1	CYP2C19 inh 88.0, CYP2C9 inhib 65.0
Cc1ccnc(N2C(=O)OC(C)(C)C2(C)O)c1 (stereo unspecified)	none
Cc1ccc(OCC(=O)Nc2sc3c(c2C#N)CCC3)cc1	none
O=C(Nc1cccnc1)c1ccccc1Oc1ccccc1	CYP2C19 inh 64, CYP2C9 inhib 55
CC1(C)NC(=O)N(CCSc2ccc(Cl)cc2)C1=O	CYP2C19 inh 92.9, CYP2C9 inhib 50.4
O=C1Nc2cc(Cl)c(Cl)cc2N(O)N1c1cccc(Cl)c1	CYP2C9 inhib 52
Cc1cccc(NS(=O)(=O)c2cccs2)n1	none
Cc1cc(C)nc(NC2=NCC(=O)N2c2ccc3c(c2)OCCO3)n1	none
CC1CCN(CCCNC(=O)c2ccc(CSCc3cccc(Cl)c3)o2)CC1	none
CCOC(=O)N1CCN(C(=O)c2oc(=O)c3ccccc3c2-c2ccc(C)cc2)CC1	CYP2C19 inh 60, CYP2C9 inhib 59
O=C1c2ccccc2C(Nc2ccc(S(=O)(=O)N3CCCCC3)cc2)N1Cc1ccco1 (stereo unspecified)	CYP2C9 inhib 90
O=C(NC(C(=O)N/N=C/c1cccc2ccccc12)c1n[nH]c(=O)c2ccccc12)c1ccccc1 (stereo unspecified)	CYP2C9 inhib 56
CC1(C)C=C(c2ccc(O)cc2)CC(C)(C)N1	none
CCC(O)c1cc2c(cc1NC(=O)c1ccc(C)cc1)OCCO2 (stereo unspecified)	CYP2C19 inh 63.8, CYP2C9 inhib 76.5
O=C(CSc1nnnn1-c1ccccc1)N1CCc2ccccc21	none
O=c1c(-c2ccc(Br)cc2)coc2c(CN3CCOCC3)c(O)ccc12	CYP2C9 inhib 58
COc1ccc(C)cc1S(=O)(=O)N(C)CC(=O)N1CCCCCC1	none
COC(=O)c1cccc(NC(=O)CSc2nnc(COc3cccc(C)c3)n2C)c1	none
CC(C)Cc1ccc(C#N)c(SCC(N)=O)n1	CYP2C19 inh 61
CCc1n[nH]c2c1/C(=N/O)CCC2	none
COc1ccc(N2CCN(C(=O)CCCn3c(=O)[nH]c4cc(Cl)ccc4c3=O)CC2)cc1	CYP2C9 inhib 52.8
Cc1cc(C(=O)COC(=O)CN(C)S(=O)(=O)c2ccc(Cl)cc2)c(C)n1Cc1cccs1	CYP2C19 inh 73.7
Cc1cc(C)n(-c2nc(Nc3ccccc3)nc(-n3nc(C)cc3C)n2)n1	none
CCN(CC)C(=O)CN(c1cc2c(cc1OC)oc1ccccc12)S(=O)(=O)c1ccc(C)cc1	none
COc1ccc(Br)cc1C1NC(=O)c2c(sc3c2CCN(C)C3)N1 (stereo unspecified)	none (no result: PostGolgi ctrl, PostGolgi yeast)
CN(C)c1ccc(NC(=O)c2ccc(COc3cccc(Cl)c3)o2)cc1	CYP2C9 inhib 71
COc1ccc(NC2CC(=O)NC2=O)cc1 (stereo unspecified)	none
COc1ccc(C(=O)OC(C(=O)c2ccc(C)cc2)c2ccccc2)cc1 (stereo unspecified)	CYP2C9 inhib 57
COC(=O)c1ccccc1OCC(=O)NC1CCCCC1	CYP2C19 inh 64.2
COc1cc(N2CN=c3s/c(=C\c4ccccn4)c(=O)n3C2)cc(OC)c1OC	CYP2C9 inhib 56.4
Cc1cc(C)c2c(CC(=O)Nc3ccc(Cl)cn3)coc2c1	none
COc1ccccc1-c1nnc2sc(-c3cc4ccccc4o3)nn12	PostGolgi ctrl 41
Cc1sc2ncnc(NCC(C)(C)N3CCOCC3)c2c1C	none
CC(C)(C)c1ccc(C(=O)Nc2cnccn2)cc1	none
O=C(Nc1ccc(N2CCN(C(=O)c3ccccc3)CC2)c(Cl)c1)c1ccc(Br)o1	CYP2C9 inhib 50.6
Cc1ccc(S(=O)(=O)N2CCN(C(=O)CC3CCCC3)CC2)cc1	none
O=C(CCC1CCCCC1)NNC(=O)NC12CC3CC(CC(C3)C1)C2	CYP2C19 inh 95
CC(=O)NC(C)C(=O)OCC(=O)c1ccc(Cl)s1 (stereo unspecified)	PostGolgi ctrl 35.9
Cc1c(NC(=O)/C=C/c2cn(-c3ccccc3)nc2-c2ccccc2)c(=O)n(-c2ccccc2)n1C	none
Cn1c(=O)[nH]c(=O)c2c1nc(SCC(=O)O)n2CCc1ccccc1	none
CSc1nncn1/N=C/c1ccccc1F	CYP2C9 inhib 58 (no result: PostGolgi yeast)
O=[N+]([O-])c1ccc(Cl)c(/C=N/N2CCN(C3c4ccccc4-c4ccccc43)CC2)c1	none
Cc1nnsc1SCC(=O)O	none
Nc1ccc2nc(CN3CCOCC3)[nH]c2c1	none
Cc1oc2c(CN3CCCC3)c(O)ccc2c(=O)c1-c1ccc(Cl)cc1	none
CCOC(=O)C(C)Sc1nc(-c2ccc(OC)cc2)nc2c1c(=O)n(C)c(=O)n2C (stereo unspecified)	none (no result: PostGolgi ctrl, PostGolgi yeast)
CCOC(=O)N1CCN(CCC(=O)c2ccc(Cl)cc2)CC1	CYP2C9 inhib 63.7
CCC(Sc1nc2cc3c(cc2c(=O)n1Cc1ccco1)OCO3)C(=O)NCCOC (stereo unspecified)	PostGolgi ctrl 31
CCOC(=O)CSc1nc2ccccc2c(=O)n1NC(=O)c1ccccc1	CYP2C9 inhib 67
COc1ccc(C(=O)CSc2nc(SC)ns2)cc1OC	CYP2C19 inh 62
O=C(CSc1nc(-c2ccccc2)cc(C(F)(F)F)n1)NCc1ccco1	none
COc1cc(OC)nc(NC(=O)NS(=O)(=O)c2ccc(OC(F)(F)F)cc2)n1	none
